# Reference: PubChem BioAssay (Tox21)
# Values without a mark were called inactive. The source made the active and inactive calls. Calls follow the shape of the dose curve; as a rule, active = well fitted curve in the direction sought with a large enough effect in the repeat runs; inconclusive = weak or mixed curves; inactive = flat fitted curve, though single readings scatter.
# Assay: qHTS assay to test for compound auto fluorescence at 590 nm (red) in HepG2 cell free culture (AID 720684)
# Conditions: cell-free medium autofluorescence, red 540/590 nm; series mostly up to 91.3 µM; fluorescence, % of Rose Bengal: at the top concentration
# Text: U.S. Tox21 Program National Center for Advancing Translational Sciences [NCATS] NIH Chemical Genomics Center [NCGC] U.S. Environmental Protection Agency [EPA] National Institutes of Environmental Health Sciences [NIEHS] National Toxicology Program [NTP] U.S. Food and Drug Administration [FDA] Tox21 Assay Overview: Compound auto fluorescence often interferes with screening of the compound library against various biological targets and signaling pathways. Some of these compounds may have fluorophoric properties. Such properties may interfere with the assay outputs resulting in false positives and/or negatives. To decrease such complications and ensure the compound activities are relevant in terms of biological response, the Tox21 10K compound library was screened for auto fluorescence. From the fluorophores used as reporter signals in our screening assays, the auto fluorescence equivalencies of compounds against three fluorophores have been evaluated: Triamterene, Fluorescein and Rose Bengal sodium for blue, green and red fluorescence, respectively. The fluorescence intensities were measured using Excitation/Emission wavelengths at 405/460nm, 485/535nm and 540/590nm for blue, green and red labels, respectively. This assay includes the red fluorescence data.
# Tox21 Assay Protocol Summary: 5 uL of culture medium (MEM containing 10% FBS) per well was dispensed into black wall/clear bottom 1536-well plates using a Multidrop Combi Dispenser (ThermoFisher Scientific, Waltham, MA). After 23 nL compound or DMSO vehicle was transferred into assay plate by a pintool work station (Kalypsys, San Diego, CA), fluorescence intensities in the assay plates were measured by an Envision (PerkinElmer, Shelton, CT) plate reader using three labels for measuring blue, green and red fluorescence at […] 460, 535 and 590nm respectively.
# % is scaled to controls: 0 for no effect and ±100 for the full control effect.
Structure (SMILES),outcome,"fluorescence, % of Rose Bengal"
Cc1cc(=O)[nH]c(C(C)C)n1,inactive,–
CCCCCCCCC,inactive,–
Oc1ccc2ccccc2c1N=Nc1ccccc1,inactive,–
CN(CCOc1ccc(CC2SC(=O)NC2=O)cc1)c1ccccn1 (stereo not given),inactive,–
O=C1O[C@H](CO)[C@@H](O)[C@H](O)[C@H]1O,inactive,–
CCCCOCCOCCOC(=O)CCCCC(=O)OCCOCCOCCCC,inactive,–
C=C(C)C(=O)OCC(CC)(COC(=O)C(=C)C)COC(=O)C(=C)C,inactive,–
C/C=C(C)/C=C/C=C(C)C,inactive,–
COC(=O)c1ccc(C(=O)OC)cc1,inactive,–
O=S(=O)(O)CCS,inactive,–
O=C(O)c1cc(-c2ccccc2)nc2ccccc12,inactive,–
OC[C@@H](O)[C@H](O)[C@H](O)[C@@H](O)CO,inactive,–
COCC(C)O (stereo not given),inactive,–
CS(=O)(=O)c1ccc([C@@H](O)[C@@H](CO)NC(=O)C(Cl)Cl)cc1,inactive,–
OCC#CCO,inactive,–
C=CC(=O)OCCCCCCCC(C)C,inactive,–
OC[C@@H](O)[C@@H](O)[C@H](O)[C@@H](O)CO,inactive,–
CCCCC(CC)COC(=O)CCCCCCCC(=O)OCC(CC)CCCC (stereo not given),inactive,–
COCC(=O)O,inactive,–
C=C(C)C(=O)OCCCCCCCCCCCC,inactive,–

Structure (SMILES),outcome,"fluorescence, % of Rose Bengal"
CC1(C)O[C@@H]2C[C@H]3[C@@H]4C[C@H](F)C5=CC(=O)CC[C@]5(C)[C@H]4[C@@H](O)C[C@]3(C)[C@]2(C(=O)CO)O1,inactive,–
O=c1c(-c2ccc(O)cc2)coc2cc(O)ccc12,–,0.188%
CCOC(=O)[C@H](CCc1ccccc1)N[C@@H](C)C(=O)N1Cc2ccccc2C[C@H]1C(=O)O,inactive,–
Cc1cc(O)c2c(c1)C(=O)c1cc(O)cc(O)c1C2=O,inactive,–
O=C1CCCCC1,inactive,–
CCc1ccc(O)cc1,inactive,–
Nc1c(S(=O)(=O)O)cc(Br)c2c1C(=O)c1ccccc1C2=O,inactive,–
NCCc1ccc(O)c(O)c1,inactive,–
CCCCNC(N)=O,inactive,–
Cn1c([N+](=O)[O-])cnc1COC(N)=O,inactive,–
C=C(C)C(=O)OCCC[Si](OC)(OC)OC,inactive,–
O=[N+]([O-])c1cc(N(CCO)CCO)ccc1NCCO,inactive,–
C[C@@H](O)[C@H]1C(=O)N2C(C(=O)O)=C(S[C@@H]3CN[C@H](C(=O)N(C)C)C3)[C@H](C)[C@H]12,–,-0.427% [at 46 µM]
CCCCCCOC(C)=O,inactive,–
CC1=C(CC(=O)O)c2cc(F)ccc2/C1=C\c1ccc(S(C)=O)cc1 (stereo not given),inactive,–
O=Nc1ccc(O)cc1,inactive,–
CC(=O)Nc1ccc(C(=O)O)cc1,inactive,–
NCc1cccc(CN)c1,inactive,–
CCCCCCCCCCCCOCC1CO1 (stereo not given),inactive,–
OC1CCCC1,inactive,–
